Test results: PubChem BioAssay (NCI)
Compounds without any hit were thinned out: in the full panel of roughly 79,000, 15% have a hit. A number with no mark means an inactive call. Activity calls are given as the source filed them. Rule as the data show it: active = growth inhibition above about 70%; inactive = the rest.

Experiments:
[1] = NCI Yeast Anticancer Drug Screen. Data for the rad50 strain (AID 155);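 also: 0% = growth of vehicle-only cultures of the same strain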; settings: S. cerevisiae rad50 strain growth inhibition, stronger effect = higher value
Outline: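 Yeast carrying a defined DNA repair defect were exposed to test compounds, and growth was compared with vehicle-treated controls to give percent inhibition.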

[2] = NCI Yeast Anticancer Drug Screen. Data for the mec2-1 strain (AID 157); settings: S. cerevisiae mec2-1 strain, stronger effect = higher value
Outline: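 mec2-1 yeast strain, carrying an alteration in DNA damage repair or cell cycle control, was exposed to compounds; growth inhibition was measured relative to vehicle-treated controls.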

[3] = NCI Yeast Anticancer Drug Screen. Data for the sgs1 mgt1 strain (AID 161);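 also: 0% = growth of cultures given vehicle only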; settings: S. cerevisiae sgs1 mgt1 strain, stronger effect = higher value
Outline: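 Yeast cells carrying a defined DNA-repair defect were exposed to test compounds. Growth inhibition was measured relative to vehicle-treated controls.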

[4] = NCI Yeast Anticancer Drug Screen. Data for the cln2 rad14 strain (AID 165);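 also: 0% = growth equal to vehicle treated cultures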; settings: S. cerevisiae cln2 rad14 strain, stronger effect = higher value
Outline: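 Yeast carrying cln2 and rad14 alterations (cell cycle control and DNA damage repair) were exposed to compounds. Growth inhibition was measured against vehicle-treated controls.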

[5] = NCI Yeast Anticancer Drug Screen. Data for the bub3 strain (AID 167); settings: S. cerevisiae bub3 mutant strain, stronger effect = higher value
Outline: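 Compounds were applied to a genetically altered yeast strain carrying a cell-cycle control defect. Growth inhibition was scored against vehicle-treated controls.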

[6] = NCI Yeast Anticancer Drug Screen. Data for the mlh1 rad18 strain (AID 175); settings: S. cerevisiae mlh1 rad18 strain growth inhibition, stronger effect = higher value
Outline: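 Growth inhibition of the yeast strain was measured after compound exposure and expressed relative to vehicle-treated controls. The strain carries defined defects in DNA damage repair.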

[7] = at 5.0 µM (retest, dose inferred, filed as 0.5)
[8] = at 50.0 µM (retest, dose inferred, filed as 5.0)

SMILES	growth inhibition [1, 7]	growth inhibition [1, 8]	growth inhibition ([1]; at 50.0 µM)	growth inhibition [2, 7]	growth inhibition [2, 8]	growth inhibition ([2]; at 50.0 µM)	growth inhibition [3, 7]	growth inhibition [3, 8]	growth inhibition ([3]; at 50.0 µM)	growth inhibition [4, 7]	growth inhibition [4, 8]	growth inhibition ([4]; at 50.0 µM)	growth inhibition [5, 7]	growth inhibition [5, 8]	growth inhibition ([5]; at 50.0 µM)	growth inhibition [6, 7]	growth inhibition [6, 8]	growth inhibition ([6]; at 50.0 µM)
C=C1CC(C)(COc2ccc3c(C)c(C)c(=O)oc3c2C)OC1=O (stereo not given)	26%	82% (active)	-23.4%	16%	90% (active)	-75.4%	24%	73% (active)	-10.7%	30%	64%	-23.1%	26%	86% (active)	-10.8%	29%	94% (active)	-24.7%
CN(C)c1cc2nc3ccccc3nc2cc1O	2%	46%	62.9%	-1%	53%	15.6%	-1%	26%	34.6%	-7%	34%	45.8%	-3%	59%	94.5% (active)	7%	76% (active)	81.9% (active)
COc1cccnc1/C=N/NC(N)=S	-4%	58%	69.5%	-4%	59%	69.9%	-4%	63%	73.9% (active)	-6%	19%	48.5%	0%	60%	75.5% (active)	-5%	70% (active)	71.9% (active)
ClC1=C(Cl)C2c3ccccc3C1c1ccccc12	-4%	97% (active)	93.6% (active)	6%	97% (active)	76.2% (active)	0%	97% (active)	95.7% (active)	-4%	97% (active)	65.2%	-9%	98% (active)	47.9%	-5%	97% (active)	95.7% (active)
O=[N+]([O-])c1ccc(N=Nc2ccc(O)cc2O)cc1	48%	97% (active)	98.5% (active)	24%	98% (active)	98.9% (active)	36%	98% (active)	98.3% (active)	-1%	97% (active)	90.4% (active)	45%	97% (active)	98.9% (active)	28%	97% (active)	97.7% (active)
O=C1c2c(O)ccc(O)c2C(=O)c2c(O)ccc(O)c21	-23%	22%	21.4%	1%	-12%	18.2%	-12%	10%	12.3%	-10%	-2%	41%	-14%	8%	16.5%	8%	-2%	4.25%
COc1ccccc1/C=C1\S/C(=N/Nc2nc(C)c(C(C)=O)s2)NC1=O	20%	29%	-14.6%	15%	32%	-3.1%	20%	39%	-0.75%	20%	34%	5.4%	17%	43%	-18%	15%	36%	-7.7%
Cc1ccc(SSCCCCCS(=O)O)cc1	1%	24%	49.5%	4%	60%	23.1%	3%	54%	42.9%	-5%	34%	58%	10%	88% (active)	84.4% (active)	6%	49%	77.5% (active)
CCOc1ccccc1N1C(=O)C=CC1=O	57%	67%	92% (active)	60%	75% (active)	93.6% (active)	99% (active)	100% (active)	93.8% (active)	99% (active)	100% (active)	90.5% (active)	100% (active)	100% (active)	92.3% (active)	42%	58%	92.5% (active)
O=[N+]([O-])c1cccc(S(=O)(=O)N/N=C/c2cc(I)cc([N+](=O)[O-])c2O)c1	5%	6%	25.1%	5%	2%	13.1%	10%	11%	34.5%	-1%	2%	7.85%	2%	-1%	4.7%	6%	8%	45.9%
O[C@H]1[C@H]2c3cc4c(cc3CN3CCC(=C[C@@H]1O)[C@H]23)OCO4	13%	98% (active)	91.5% (active)	19%	99% (active)	93.6% (active)	23%	98% (active)	93.2% (active)	77% (active)	98% (active)	90.7% (active)	0%	98% (active)	91.2% (active)	26%	99% (active)	92.2% (active)
O=C(/C=C/C=C/c1ccccc1)c1ccco1	-7%	-16%	83% (active)	14%	5%	90.3% (active)	-10%	28%	91.7% (active)	4%	28%	50.4%	-6%	57%	91.9% (active)	-19%	44%	76% (active)
CCOC(=O)c1c(I)[nH]c(I)c1C	-1%	11%	30.3%	0%	5%	10.2%	-1%	14%	22.2%	-1%	3%	10.6%	4%	3%	38.5%	2%	9%	42.3%
CCOC(C)c1ccccc1 (stereo not given)	39%	90% (active)	-37%	42%	99% (active)	-5.85%	16%	62%	30.8%	10%	59%	-16.9%	19%	99% (active)	-0.8%	64%	99% (active)	-0.2%
CC(C)(C)NC1=NC(C(F)(F)F)(C(F)(F)F)NC(=O)N1	-19%	91% (active)	38.9%	-20%	93% (active)	40.8%	-52%	88% (active)	33.9%	-21%	72% (active)	21.3%	-56%	95% (active)	70.5% (active)	-22%	92% (active)	12.4%
COc1ccc(C2CC(CO)ON2c2ccccc2)cc1 (stereo not given)	-17%	7%	98% (active)	-14%	-9%	98.5% (active)	-1%	-15%	98.4% (active)	-23%	-18%	97.9% (active)	-21%	-33%	98.5% (active)	-6%	1%	98.8% (active)
N#Cc1c(SCc2ccc(Cl)cc2)nsc1Nc1ccc(Cl)cc1	90% (active)	95% (active)	86.2% (active)	91% (active)	95% (active)	88% (active)	91% (active)	98% (active)	87.2% (active)	87% (active)	97% (active)	87.7% (active)	86% (active)	98% (active)	21%	93% (active)	93% (active)	86% (active)
Cc1cccc(C[P+](c2ccccc2)(c2ccccc2)c2ccccc2)c1	76% (active)	97% (active)	90.3% (active)	67%	99% (active)	93.1% (active)	58%	99% (active)	93.3% (active)	32%	98% (active)	91.9% (active)	71% (active)	99% (active)	92.2% (active)	76% (active)	98% (active)	90.3% (active)
CN(C)c1nc(=Nc2ccc(N=c3nc(N(C)C)ss3)cc2)ss1	0%	97% (active)	91.8% (active)	4%	96% (active)	92.8% (active)	28%	98% (active)	88.2% (active)	-4%	93% (active)	69%	4%	98% (active)	93.4% (active)	11%	98% (active)	96.9% (active)
O=C1CC(=S)NC(=S)N1	-2%	-6%	12.8%	0%	-1%	-1.7%	-1%	-2%	-15%	-5%	-6%	-26%	-2%	-8%	-10.4%	-3%	-5%	40.2%
